Measurements reported in the supplement of paper PMC9477273.

The compounds below were run on DRIVER-selected RNA biosensor (aptazyme) pool (assay: maximum fold change of ribozyme cleavage across biosensor pool versus no-compound control; higher = stronger biosensor response (ligand inhibits cleavage)). Settings: 10 µM.
Method: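 CleaveSeq: a pool of resynthesized hammerhead-ribozyme RNA biosensors (sTRSV scaffold with randomized loops, 1,730 sequences) was T7-transcribed at 37 °C for 15-30 min with a single compound at 10 µM. Cleaved and uncleaved products were counted by NGS, and fold change of cleavage was computed against the DMSO-only condition. The value is the maximum fold change of cleavage over all biosensors in the pool. About 255 compounds were tested individually.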
For `CCc1ccc2oc(C(=O)N(Cc3ccccc3F)C3CCS(=O)(=O)C3)c(C)c2c1` (stereo not given), the maximum fold change was 4.9.
Work on `CC(C)NC(=O)C1(c2ccccc2)CCCC1` yielded a maximum fold change of 2.11.
`COc1ccc(CCn2c(SCC(=O)Nc3cc(C)n[nH]3)nc3ncccc3c2=O)cc1OC` was tested, and the maximum fold change was 11.2.
`Cc1ccc(CNC(=O)c2cc3c(=O)oc4ccccc4c3s2)o1` showed a maximum fold change of 3.09.
`CCOc1cc2c(cc1OCC)C1C(C(=O)NCc3cccnc3)c3ccccc3C(=O)N1CC2` (stereo not given) showed a maximum fold change of 4.02.
Compound `CCOCCCNC(=O)/C(C#N)=C/c1c(Oc2ccc(Br)cc2)nc2ccccn2c1=O` has a maximum fold change of 3.31.
With `N=C1NC(=O)/C(=C/c2cc(Br)ccc2OCc2ccccc2)S1` the maximum fold change was 4.89.
For `O=C1N=c2sc(nn2C(=N)/C/1=Cc1c[nH]c2c1cccc2)N1CCCC1`, the maximum fold change was 7.4.
`Clc1ccc2nc3c4ccccc4cnn3c2c1` gave a maximum fold change of 3.12.
For `COc1ccc(C=C2C(=O)c3ccccc3C2=O)cc1O`, the maximum fold change was 4.65.
`Cc1nc(NC(=N)NC(=O)CCN2C(=O)c3ccccc3C2=O)nc2ccccc12` showed a maximum fold change of 8.2.
Compound `COc1cc(OC)c(OC)cc1/C=C1N=C(c2ccco2)OC1=O` has a maximum fold change of 2.19.
With `c1ccc(-c2nc3cc(Oc4ccc5[nH]c(-c6ccccn6)nc5c4)ccc3[nH]2)nc1` the maximum fold change was 2.66.
For `COc1ccc(S(=O)(=O)N2CCCN(CC(=O)C(C)(C)C)CC2)cc1`, the maximum fold change was 2.33.
Compound `Cc1ccccc1-c1nc(CS(=O)(=O)CC(=O)N2CCN(Cc3ccccc3)CC2)c(C)o1` has a maximum fold change of 3.66.
`COc1ccccc1/C=C1N=C(c2ccc(Br)cc2)OC1=O` gave a maximum fold change of 2.7.
`CCOC(=O)c1ccc(S(=O)(=O)N2CCOCC2)cc1` gave a maximum fold change of 1.53.
For `CCOc1ccc(CCNC(=O)Cn2ccc3cc(S(=O)(=O)N4CCCC4)ccc32)cc1`, the maximum fold change was 3.07.
Work on `CCOc1ccc2c(c1)[N+](C)=C(/C=C/c1ccc(C(=O)OC)cc1)C2(C)C` yielded a maximum fold change of 2.67.
With `COc1ccc(-c2cc(-c3nc4c5c(ncn4n3)CCC5)n[nH]2)cc1` the maximum fold change was 1.38.
With `CC(NC(=O)/C=C/c1ccccc1Cl)c1ccccc1` (stereo not given) the maximum fold change was 2.1.
For `Cc1c(CNC(C)CCc2ccccc2)c(C(=O)O)c(C)n1Cc1cccc(Cl)c1` (stereo not given), the maximum fold change was 4.02.
`COCCNC(=O)C1c2ccccc2C(=O)N(CCOC)C1c1c[nH]c2ccccc12` (stereo not given) gave a maximum fold change of 2.7.
In the case of `COc1cccc(/C=N/NC(=N)N)c1O`, the maximum fold change is reported as 5.16.
For `COc1cccc(C(=O)/C=C2/Nc3ncc(Br)cc3NC2=O)c1`, the maximum fold change was 5.23.
`COc1ccccc1OCC(O)Cn1c[n+](C)c2cc(C)c(C)cc21` (stereo not given) was tested, and the maximum fold change was 3.47.
`Cn1c(=O)c2c(-c3ccc(Cl)cc3)n(C3CCCCC3)cc2n(C)c1=O` showed a maximum fold change of 2.62.
`O=c1oc2cc(O)ccc2c2ccccc12` gave a maximum fold change of 2.57.
`COc1cccc(/C=C(\C#N)c2nc3ccccc3[nH]2)c1O` showed a maximum fold change of 11.2.
In the case of `COc1ccc(-c2nc(CS(=O)(=O)CC(=O)NC3CCC(C)CC3)c(C)o2)cc1` (stereo not given), the maximum fold change is reported as 2.18.
`c1sc2c(c1CN1CCC3(CC1)OCCO3)CCCC2` gave a maximum fold change of 2.61.
Work on `CCOC(=O)N1CCC(NC(=O)c2ccc(CS(=O)c3cccc(C)c3)o2)CC1` (stereo not given) yielded a maximum fold change of 2.53.
`CCOC(=O)c1cnc(SC)nc1N` showed a maximum fold change of 3.4.
`CCOC(=O)c1sc2nc(C)nc(NCc3ccccc3OC)c2c1C` showed a maximum fold change of 4.59.
`Cc1ccccc1-c1nc(CS(=O)(=O)CC(=O)NC2CCCCC2C)c(C)o1` (stereo not given) showed a maximum fold change of 2.07.
Work on `COc1ccccc1OCCCn1cccc1/C=C1\C(=N)N2N=C(N3CCOCC3)SC2=NC1=O` yielded a maximum fold change of 2.03.
`COc1ccc(OC)c(C2C3=C(CC(C)(C)CC3=O)OC3=C2C(=O)CC(C)(C)C3)c1` gave a maximum fold change of 2.36.
Compound `COc1ccc(-c2c(C)nn3c(N)c(C#N)cnc23)cc1OC` has a maximum fold change of 4.07.
Compound `CC(C)CN(CC(C)C)c1nnc(NC(=O)NCc2ccco2)s1` has a maximum fold change of 2.36.
`C=CCNC(=O)/C(C#N)=C/c1c(Oc2ccccc2)nc2ccccn2c1=O` showed a maximum fold change of 9.03.
